Compounds with a hit are over-represented: about 3.2% of the library has one in this group of screens.
Tau fluor counter: Counterscreen qHTS for Inhibitors of Tau Fibril Formation, Fluorescence Polarization. tau K18 P301L Alexa594 fluorescence, heparin fibrillization. Potency, µM (top dose mostly 57.7 µM). 280,000 tested, 0.93% active; note: nearly all actives have a fitted effect of over 55% in size
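Human K18 P301L tau (15 uM unlabeled plus 0.24 uM Alexa 594-labeled, final) in 100 mM sodium acetate pH 7 was mixed with compound and 20 uM heparin and incubated 6 hr at 37 C.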
Tau ThT inhib: qHTS for Inhibitors of Tau Fibril Formation, Thioflavin T Binding; 270,000 tested, 2.1% active; recombinant tau K18 P301L, heparin-induced fibrillization, ThT fluorescence; Potency, µM (top dose mostly 57.4 µM), hits mostly inhibitors; note: nearly all actives have a fitted effect of over 55% in size
Target sequence (P10636 561-689 P618L limits assumed): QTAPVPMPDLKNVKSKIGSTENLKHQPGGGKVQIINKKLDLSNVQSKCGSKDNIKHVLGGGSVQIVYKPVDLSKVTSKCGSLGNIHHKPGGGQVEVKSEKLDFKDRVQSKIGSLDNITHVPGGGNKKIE
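Fibril formation assay: tau K18 P301L at 15 uM with trace Alexa 594 label, heparin inducer 20 uM, pH 7 sodium acetate buffer, 37 C for 6 hr; endpoint ThT signal.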
JMJD2E inh: qHTS Assay for Inhibitors of Human Jumonji Domain Containing 2E (JMJD2E); Lysine-specific demethylase 4E (Homo sapiens), B2RXH2; JMJD2E catalytic domain, FDH-coupled NADH fluorescence (FDH is formaldehyde dehydrogenase); Potency, µM (titrated, usually from 57.1 µM), hits mostly inhibitors; 230,000 tested, 1.6% active; active = well fitted inhibition curve with a large enough effect, not every such curve was filed as active; inconclusive = small, poorly fitted or top-dose-only effect, or another doubt; inactive = no such curve, though single readings can be large or run the other way; note: nearly all actives have a fitted effect of over 50% in size
Target sequence (B2RXH2 1-337 limits assumed): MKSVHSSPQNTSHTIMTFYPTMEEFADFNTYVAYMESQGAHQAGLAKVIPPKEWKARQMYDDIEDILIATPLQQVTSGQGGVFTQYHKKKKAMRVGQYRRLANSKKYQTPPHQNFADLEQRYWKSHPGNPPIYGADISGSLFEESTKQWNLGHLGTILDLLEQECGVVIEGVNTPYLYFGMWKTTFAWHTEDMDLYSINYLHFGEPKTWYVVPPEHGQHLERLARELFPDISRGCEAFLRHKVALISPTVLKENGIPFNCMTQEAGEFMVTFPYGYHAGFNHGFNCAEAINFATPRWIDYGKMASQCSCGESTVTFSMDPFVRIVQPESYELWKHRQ
CBFb-RUNX1 inh: qHTS Assay for Compounds Blocking the Interaction Between CBF-beta and RUNX1 for the Treatment of Acute Myeloid Leukemia; Runt-related transcription factor 1 (Homo sapiens) + Core-binding factor subunit beta …; Potency, µM (titrated, usually from 59.8 µM), most hits filed as inhibitors; AlphaScreen CBFb-His/RUNX1-biotin binding, biochemical; 230,000 tested, under 10 active
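Compounds were screened at multiple concentrations against a preformed CBF-beta(His)/RUNX1(biotin) complex (30 nM of each) for 15 min at room temperature, followed by 90 min with nickel and streptavidin beads and AlphaScreen reading.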
LMNA splice mod: qHTS Assay for Modulators of Lamin A Splicing; HeLa LMNA splicing GFP/RFP minigene ratio, 48 h; Potency, µM (titrated, usually from 46.1 µM), hits mostly inhibitors; 200,000 tested, 0.01% active; AID 1487, 2009; active = well fitted inhibition curve with a large enough effect in the signal ratio, with a control signal flat, not every such curve was filed as active; inconclusive = small, poorly fitted or top-dose-only effect, or effect the other way, or a change in a side signal; the % refers to the signal ratio
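Read-out is the ratio of GFP to DsRed2 object intensity, acquired by 488 nm laser-scanning cytometry on HeLa lamin A-EGFP minigene reporter cells. Compound incubation 48 hrs at 37 °C in Opti-MEM with 2% FBS; DMSO 0.5% final.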
Tau fibril FP: qHTS for Inhibitors of Tau Fibril Formation, Fluorescence Polarization. K18 P301L tau heparin fibrillization, Alexa594 FP, 6 h. AID 1468, 2008. 280,000 tested, 0.39% active. Potency, µM (top dose mostly 57.7 µM), actives largely listed as inhibitors. Microtubule-associated protein tau (Homo sapiens), P10636; note: nearly all actives have a fitted effect of over 55% in size
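Steps: dispense K18 P301L tau (15 uM plus 0.24 uM Alexa 594 tracer, final) in pH 7 sodium acetate; add compound; add heparin (20 uM final); incubate 6 hr, 37 C; add ThT (30 uM final); after 1 hr ambient, read FP.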
Numbers stand for hits; - = inactive; ? = inconclusive; . = no result shown; [ ] = remark or other dose. Unless noted, calls come from the whole dose curve; as a rule, active = well fitted curve in the direction sought with a large enough effect; inconclusive = small, poorly fitted or top-dose-only effect, or another doubt; inactive = no such curve, though single readings can be large; an effect the other way counts as inactive or inconclusive.

SMILES	Tau fluor counter	Tau ThT inhib	JMJD2E inh	CBFb-RUNX1 inh	LMNA splice mod	Tau fibril FP
COc1ccc2cc3c(N)c(C(=O)NCc4ccco4)sc3nc2c1	?	2.82µM	?	-	-	-
C[C@@H]1CN=C2N(CCNC(=O)CCC3CCCCC3)[C@H](Cc3ccc(O)cc3)CN21	-	-	-	-	.	-
COc1ccc(NC(=S)NNc2ccc(S(=O)(=O)Nc3ccccc3C(=O)O)cc2[N+](=O)[O-])cc1	10µM[quencher]	13µM	?	.	.	?
CCOc1ccc(NC(=O)Nc2ccc3nsnc3c2)cc1	13µM[quencher]	14µM	-	-	?	-
C=CC[C@@H]1/C=C(\C)C[C@H](C)C[C@H](OC)[C@H]2O[C@@](O)(C(=O)C(=O)N3CCCC[C@H]3C(=O)O[C@H](/C(C)=C/[C@@H]3CC[C@@H](O)[C@H](OC)C3)[C@H](C)[C@@H](O)CC1=O)[C@H](C)C[C@@H]2OC	.	.	.	-	.	.
Cc1nc2nc(NC(=O)c3ccc(F)cc3)[nH]n2c(=O)c1Cc1ccccc1	-	?	.	.	.	-
COc1ccc(Nc2cc(C)nc(NCc3ccccc3)n2)cc1	35µM[quencher]	?	-	-	.	-
CCNC(=O)c1ccc(-n2c(-c3ccccc3)cc3c2CCCCC3)cc1	?	-	.	.	-	11µM
COCCCNC(=O)c1ccc(-n2c(-c3ccccc3)cc3c2CCC(C)C3)cc1 (stereo unspecified)	-	-	.	.	-	13µM
Cn1cc(/C=C2\SC(=S)N(NC(=O)c3ccccc3)C2=O)c2ccccc21	-	?	-	-	-	25.1µM
COc1ccnc(CSC(N)=Nc2ccccc2C(F)(F)F)c1	-	-	-	-	-	-
O=C1CNC(=S)N1CCc1ccc(O)c(O)c1	-	.	13µM	-	.	-
COC(=O)C1=C(c2ccccc2)c2ccccc2S(=O)(=O)N1CC(=O)Nc1ccc(OC)cc1OC	?	-	.	.	.	-
CC(=O)Nc1ccc(-c2csc(NC(=O)c3ccc(C)o3)n2)cc1	?	?	-	-	-	-
CCOC(=O)c1c(S(=O)(=O)NCC(=O)Nc2ccc(F)cc2C)c(C)n(C)c1C	-	-	.	.	-	-
CCn1c(C)nc2cc(C(=O)N/N=C/c3ccc(OC)cc3)ccc21	-	?	-	-	-	-
COC(=O)c1cccc(NC(=O)NC(=O)c2ccccc2Cl)c1	-	-	-	-	.	-
COc1ccc(S(=O)(=O)c2nnn(-c3ccc(C)c(Cl)c3)c2C)cc1	?	-	.	.	.	-
Clc1ccc(/C=N/c2c(-c3ccco3)nc3ccccn23)cc1	25µM[quencher]	25µM	?	-	-	?
CCOC(=O)c1c(C)oc2c1c(C=NCCC(=O)O)c(O)c1ccccc12	-	-	-	-	.	-
CC(=O)c1cccc(NC(=S)Nc2ccn(Cc3cccc4ccccc34)n2)c1	-	-	-	-	.	?
CCOCCCNC(=O)c1ccc(NC(=O)N2CCCCc3ccccc32)cc1	-	-	.	.	-	-
COc1ccc2nc(NC(=O)c3cc(=O)c4cc(C)c(C)cc4o3)sc2c1	-	?	.	.	.	-
Cc1ccc2nc(-c3cccc(NC(=O)CSc4ccc(Cl)cc4)c3)oc2c1	?	-	.	.	.	?
CN(C)c1ccc(/C=N/NC(=O)CCc2c[nH]c3ccccc23)cc1	?	8.91µM	?	?	-	-
SMILES	Tau fluor counter	Tau ThT inhib	JMJD2E inh	CBFb-RUNX1 inh	LMNA splice mod	Tau fibril FP
CN1CCN(c2nc(-c3cccc(C#N)c3)nc3ccccc23)CC1	-	-	-	.	-	-
C/C(=N/Nc1ccc([N+](=O)[O-])cc1)c1ccc(C)cc1C	10µM[quencher]	4.5µM	-	-	.	?
N#CC1=C(N)C(C#N)(C#N)[C@H](c2c(F)cccc2F)[C@H]2CC3(CC=C12)OCCO3	-	?	?	?	?	?
O=[N+]([O-])c1ccccc1NCc1c(O)ccc2ccccc12	13µM[quencher]	?	?	-	.	-
O=C(Nc1cccc(C(F)(F)F)c1)c1ccc2snnc2c1	-	-	.	.	.	-
COc1ccc(-c2[nH]c3ccccc3c2SCCNC(=O)c2ccccc2)cc1	-	-	-	-[2.36 µM]	?	-
Cc1c(C(=O)Nc2cccc(C(F)(F)F)c2)sc2nc3n(c(=O)c12)CCC3	-	-	.	.	-	-
O=c1oc2ccc3ccccc3c2cc1-c1nnc(Nc2ccccc2F)s1	-	?	.	.	.	-
Cc1ccc(N2C(=O)[C@@H]3[C@H](C2=O)C2c4ccccc4C=CN2[C@@H]3C(=O)c2ccco2)c(C)c1 (stereo partly specified)	-	25µM	?	-	-	?
COC(=O)c1ccccc1NC(=O)c1cnc(Nc2ccc(OC)cc2)c2ccccc12	4.5µM[quencher]	?	.	.	.	-
O=C(CCCN1C(=O)/C(=C/c2cccs2)SC1=S)Nc1ccc(O)c(C(=O)O)c1	?	8.9µM	-	-	?	-
C/C(=N\NC(=O)CCc1c[nH]c2ccccc12)c1ccc([N+](=O)[O-])cc1	?	10µM	-	-	?	-
O=C(COc1ccccc1F)Nc1ccc(Cl)c(-c2nc3ccccc3[nH]2)c1	?	-	.	.	-	?
C[C@@]1(C(=O)O)NCCc2cc(O)c(O)cc21	?	25µM	?	.	.	?
O=c1c2ccccc2nc(COc2ccccc2)n1/N=C/c1ccc(O)cc1O	16µM[quencher]	?	?	-	.	-
O=c1c(-c2ccc(Cl)cc2)nc2cnc(N3CCOCC3)nc2n1C[C@H]1CCCO1	.	.	.	.	-	.
Nc1cc([N+](=O)[O-])ccc1Nc1ccccc1	?	15.8µM	-	-	-	?
CC1=C(c2ccc(Cl)cc2)S(=O)(=O)N=C1N1CCN(c2cccc(C)c2)C(C)C1 (stereo unspecified)	-	?	.	.	.	-
COC1=C(Nc2ccc(OC)cc2)C(=O)c2ccccc2C1=O	?	11µM	4µM	-	?	?
CCN(CC)C(=O)c1sc(NC(=O)C(C)Sc2nc(-c3ccccc3)cc(C(F)(F)F)n2)c(C(=O)OC)c1C (stereo unspecified)	-	25µM	.	.	.	?
NS(=O)(=O)c1ccc(O)c(NC(=O)c2ccc([N+](=O)[O-])o2)c1	-	25µM	?	-	.	18µM
CN(C)CCCNc1cc(C(C)(C)C)nc2c(-c3ccccc3)cnn12	22µM[quencher]	?	?	-	.	?
CCc1cccc(CC)c1NC(=O)CCS(=O)(=O)c1ccc(Br)cc1	-	-	.	.	-	-
Cc1cc(NC(=O)c2sc(Nc3cccc(C(F)(F)F)c3)nc2N)no1	18µM[quencher]	11µM	-	-	-	?
Cc1ccc(C(=O)Nc2nnc(S(=O)(=O)N3CCN(c4ccc(F)cc4)CC3)s2)cc1	-	2.5µM	.	.	?	-
c1ccc2c(c1)CCN(C1=Nc3cccc4cccc1c34)C2	-	15.8µM	?	-	?	-
CCN(CC)c1ccc(/C=N/NC(=O)c2cc(C)nc3ccccc23)cc1	?	?	-	-	.	-
